# Data published in PubChem BioAssay (NCI).
# Compounds without any hit were thinned out: in the full panel of roughly 79,000, 15% have a hit. Values without a mark were called inactive. Calls of active or inactive are those of the source. Cut-off read from the data, not from the text of the source: active = growth inhibition above about 70%; inactive = the rest.
# Columns and labels:
# [1] = NCI Yeast Anticancer Drug Screen. Data for the wt1 strain (AID 149);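 note: 0% = growth of vehicle-treated wt1 cultures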; conditions: S. cerevisiae wt1 strain (SPY 50644) growth inhibition, active compounds read high
# Procedure, shortened: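 Yeast wt1 strain exposed to compounds; growth inhibition measured relative to vehicle-treated controls.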
# [2] = NCI Yeast Anticancer Drug Screen. Data for the rad50EPP+ strain (AID 151);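 note: 0% = growth of vehicle-treated control cultures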; conditions: S. cerevisiae rad50 mutant strain, active compounds read high
# Procedure, shortened: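 One strain with a rad50 alteration (rad50EPP+) was compound-treated, its growth then compared to that of vehicle controls.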
# [3] = NCI Yeast Anticancer Drug Screen. Data for the mgt1 strain (AID 153); conditions: S. cerevisiae mgt1 mutant growth inhibition, active compounds read high
# Procedure, shortened: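 After exposure of the mgt1 yeast mutant to compound, growth was measured and reported as inhibition compared with vehicle controls.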
# [4] = NCI Yeast Anticancer Drug Screen. Data for the rad50 strain (AID 155);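 note: 0% = growth of vehicle-only cultures of the same strain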; conditions: S. cerevisiae rad50 strain growth inhibition, active compounds read high
# Procedure, shortened: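 Yeast carrying a defined DNA repair defect were exposed to test compounds, and growth was compared with vehicle-treated controls to give percent inhibition.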
# [5] = NCI Yeast Anticancer Drug Screen. Data for the mec2-1 strain (AID 157); conditions: S. cerevisiae mec2-1 strain, active compounds read high
# Procedure, shortened: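 Test agents were screened against the mec2-1 yeast strain, with defined DNA repair or cell cycle alteration. Growth was scored as inhibition against vehicle-only controls.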
# [6] = NCI Yeast Anticancer Drug Screen. Data for the rad14 strain (AID 159);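 note: 0% = growth of vehicle-treated control cultures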; conditions: S. cerevisiae rad14 strain growth inhibition, active compounds read high
# Procedure, shortened: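 Yeast cells carrying a defined DNA-repair defect were exposed to compounds, and growth inhibition was calculated relative to vehicle-treated control cultures.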
# [7] = NCI Yeast Anticancer Drug Screen. Data for the sgs1 mgt1 strain (AID 161);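 note: 0% = growth of cultures given vehicle only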; conditions: S. cerevisiae sgs1 mgt1 strain, active compounds read high
# Procedure, shortened: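 Genetically altered yeast, compound exposure, growth inhibition relative to vehicle.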
# [8] = NCI Yeast Anticancer Drug Screen. Data for the CLN2oe strain (AID 163);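 note: 0% = growth of vehicle-only control cultures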; conditions: S. cerevisiae CLN2oe strain, active compounds read high
# Procedure, shortened: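 Here, growth inhibition in a cell-cycle-altered yeast strain after compound exposure was quantified against vehicle control growth.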
# [9] = NCI Yeast Anticancer Drug Screen. Data for the cln2 rad14 strain (AID 165);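 note: 0% = growth equal to vehicle treated cultures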; conditions: S. cerevisiae cln2 rad14 strain, active compounds read high
# Procedure, shortened: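 Growth of compound-exposed yeast (cln2 rad14 genotype) measured and expressed as inhibition relative to vehicle.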
# [10] = NCI Yeast Anticancer Drug Screen. Data for the bub3 strain (AID 167); conditions: S. cerevisiae bub3 mutant strain, active compounds read high
# Procedure, shortened: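 Compounds were applied to a genetically altered yeast strain carrying a cell-cycle control defect. Growth inhibition was scored against vehicle-treated controls.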
# [11] = NCI Yeast Anticancer Drug Screen. Data for the wt2 strain (AID 169);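 note: 0% = growth of vehicle-treated yeast cultures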; conditions: S. cerevisiae wt2 strain growth inhibition, active compounds read high
# Procedure, shortened: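 Genetically defined yeast strains from a DNA-repair/cell-cycle panel were used. Compound-exposed yeast growth was measured, and the inhibition was calculated relative to vehicle treatment.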
# [12] = NCI Yeast Anticancer Drug Screen. Data for the mlh1 strain (AID 171);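 note: 0% = growth of vehicle-treated control cultures of the same strain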; conditions: S. cerevisiae mlh1 strain growth inhibition, active compounds read high
# Procedure, shortened: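 Here the genetically defined yeast mutant is grown with each compound, and the extent to which its growth falls below that of vehicle-exposed cells is reported.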
# [13] = NCI Yeast Anticancer Drug Screen. Data for the sgs1 strain (AID 173);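 note: 0% = growth of vehicle-only control cultures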; conditions: S. cerevisiae sgs1 mutant, active compounds read high
# Procedure, shortened: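 Relative growth inhibition, referenced to vehicle, was determined in a yeast strain with a defined alteration affecting DNA damage repair or cell cycle control after compound exposure.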
# [14] = NCI Yeast Anticancer Drug Screen. Data for the mlh1 rad18 strain (AID 175); conditions: S. cerevisiae mlh1 rad18 strain growth inhibition, active compounds read high
# Procedure, shortened: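 In this whole-cell yeast screen, a strain with altered DNA damage repair is challenged with compound, and its growth is measured against matched vehicle-treated controls.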
# [15] = NCI Yeast Anticancer Drug Screen. Data for the rad18 strain (AID 177); conditions: S. cerevisiae rad18 mutant growth inhibition, active compounds read high
# Procedure, shortened: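 Screen uses a yeast strain with a defined lesion in DNA damage repair; compound effect is read as loss of growth compared to untreated vehicle cultures.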
# [16] = at 5.0 µM (retest, dose inferred, filed as 0.5)
# [17] = at 50.0 µM (retest, dose inferred, filed as 5.0)
structure (smiles),measurement,setting,value
Cc1ccc(NCCNCCO)c2c(=O)c3cc(O)ccc3sc12,growth inhibition,[1]; at 1.2 µM,10%
same,growth inhibition,[1]; at 3.7 µM,-9%
same,growth inhibition,[1]; at 11.0 µM,-5%
same,growth inhibition,[1]; at 33.0 µM,-1%
same,growth inhibition,[1]; at 100.0 µM,18%
same,growth inhibition,[2]; at 1.2 µM,12%
same,growth inhibition,[2]; at 3.7 µM,22%
same,growth inhibition,[2]; at 11.0 µM,25%
same,growth inhibition,[2]; at 33.0 µM,36%
same,growth inhibition,[2]; at 100.0 µM,51%
same,growth inhibition,[3]; at 1.2 µM,-10%
same,growth inhibition,[3]; at 3.7 µM,1%
same,growth inhibition,[3]; at 11.0 µM,-11%
same,growth inhibition,[3]; at 33.0 µM,-1%
same,growth inhibition,[3]; at 100.0 µM,90% (active)
same,growth inhibition,[4]; at 1.2 µM,4%
same,growth inhibition,[4]; at 3.7 µM,4%
same,growth inhibition,[4]; [16],49%
same,growth inhibition,[4]; at 11.0 µM,28%
same,growth inhibition,[4]; at 33.0 µM,93% (active)
same,growth inhibition,[4]; [17],99% (active)
same,growth inhibition,[4]; at 50.0 µM,80.8% (active)
same,growth inhibition,[4]; at 100.0 µM,95% (active)
same,growth inhibition,[5]; at 1.2 µM,5%
same,growth inhibition,[5]; at 3.7 µM,-13%
same,growth inhibition,[5]; [16],21%
same,growth inhibition,[5]; at 11.0 µM,-11%
same,growth inhibition,[5]; at 33.0 µM,-10%
same,growth inhibition,[5]; [17],99% (active)
same,growth inhibition,[5]; at 50.0 µM,71.8% (active)
same,growth inhibition,[5]; at 100.0 µM,58%
same,growth inhibition,[6]; at 1.2 µM,-18%
same,growth inhibition,[6]; at 3.7 µM,-4%
same,growth inhibition,[6]; at 11.0 µM,-2%
same,growth inhibition,[6]; at 33.0 µM,0%
same,growth inhibition,[6]; at 100.0 µM,97% (active)
same,growth inhibition,[7]; [16],8%
same,growth inhibition,[7]; [17],99% (active)
same,growth inhibition,[7]; at 50.0 µM,89.2% (active)
same,growth inhibition,[8]; at 1.2 µM,6%
same,growth inhibition,[8]; at 3.7 µM,14%
same,growth inhibition,[8]; at 11.0 µM,24%
same,growth inhibition,[8]; at 33.0 µM,23%
same,growth inhibition,[8]; at 100.0 µM,96% (active)
same,growth inhibition,[9]; [16],17%
same,growth inhibition,[9]; [17],100% (active)
same,growth inhibition,[9]; at 50.0 µM,88.9% (active)
same,growth inhibition,[10]; at 1.2 µM,-24%
same,growth inhibition,[10]; at 3.7 µM,0%
same,growth inhibition,[10]; [16],18%
same,growth inhibition,[10]; at 11.0 µM,0%
same,growth inhibition,[10]; at 33.0 µM,-2%
same,growth inhibition,[10]; [17],99% (active)
same,growth inhibition,[10]; at 50.0 µM,89.2% (active)
same,growth inhibition,[10]; at 100.0 µM,96% (active)
same,growth inhibition,[11]; at 1.2 µM,10%
same,growth inhibition,[11]; at 3.7 µM,3%
same,growth inhibition,[11]; at 11.0 µM,4%
same,growth inhibition,[11]; at 33.0 µM,63%
same,growth inhibition,[11]; at 100.0 µM,24%
same,growth inhibition,[12]; at 1.2 µM,-20%
same,growth inhibition,[12]; at 3.7 µM,-8%
same,growth inhibition,[12]; at 11.0 µM,-18%
same,growth inhibition,[12]; at 33.0 µM,-10%
same,growth inhibition,[12]; at 100.0 µM,93% (active)
same,growth inhibition,[13]; at 1.2 µM,15%
same,growth inhibition,[13]; at 3.7 µM,35%
same,growth inhibition,[13]; at 11.0 µM,43%
same,growth inhibition,[13]; at 33.0 µM,48%
same,growth inhibition,[13]; at 100.0 µM,91% (active)
same,growth inhibition,[14]; [16],13%
same,growth inhibition,[14]; [17],99% (active)
same,growth inhibition,[14]; at 50.0 µM,81.7% (active)
same,growth inhibition,[15]; at 1.2 µM,-35%
same,growth inhibition,[15]; at 3.7 µM,-30%
same,growth inhibition,[15]; at 11.0 µM,-27%
same,growth inhibition,[15]; at 33.0 µM,-5%
same,growth inhibition,[15]; at 100.0 µM,93% (active)
